± gives the standard deviation.

The values below come from the supplement of paper PMC4022240.

Sequences and labels used below:
T1: HaloTag-ATRX ADD domain (163-292)
T1 chain: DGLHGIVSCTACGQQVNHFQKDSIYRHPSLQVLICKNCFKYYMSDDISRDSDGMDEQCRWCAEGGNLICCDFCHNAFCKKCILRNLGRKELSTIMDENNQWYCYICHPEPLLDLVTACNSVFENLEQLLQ

The first assay addresses T1, HaloTag-ATRX ADD domain (163-292). The experiment in a line: peptide microarray binding signal (635 nm), min-max normalized on array (fraction of array maximum); higher = stronger binding. Conditions: peptide region: Unmod H1 variant; binder concentration: 50 nM. The essentials:
(§1)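 For each library, binding signal was taken as the triplicate-spot mean intensity and then min-max scaled. Spots of histone 13-mer peptide–cellulose conjugates on nitrocellulose, printed in triplicate with a Cy3 tracer, were probed for 1 h at 4°C with either biotin-labelled HaloTag reader fusions (10 nM to 1 μM) and streptavidin-Alexa Fluor 647 or rabbit histone antibodies (1:10,000 to 1:2,000) and anti-rabbit Alexa 647. Readout at 635 nm came from an Axon GenePix 4000B.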
With RLVTTGVLKQTKG [Unmod H1 variant R L V T T G V L K Q T K G], the “peptide microarray binding signal” value is 0.0191 ± 0.00044.

Turning to SFRLAKSDEPKKS [Unmod H1 variant S F R L A K S D E P K K S], the “peptide microarray binding signal” value came out at 0.0196 ± 0.0052.

For TKKEIKKVATPKK [Unmod H1 variant T K K E I K K V A T P K K], the “peptide microarray binding signal” value is 0.0108 ± 0.00026.

The assay is the same for the next values; noted with them: peptide region: Unmod H1 variant; binder concentration: 500 nM.
As for RLVTTGVLKQTKG [Unmod H1 variant R L V T T G V L K Q T K G], the “peptide microarray binding signal” value stood at 0.035 ± 0.0031.

For SFRLAKSDEPKKS [Unmod H1 variant S F R L A K S D E P K K S], the “peptide microarray binding signal” value stood at 0.0223 ± 0.001.

As to TKKEIKKVATPKK [Unmod H1 variant T K K E I K K V A T P K K], the “peptide microarray binding signal” value was found to be 0.00952 ± 0.00026.

The next assay has as its target HaloTag-ING2 PHD (mouse Ing2 200-280). Described as above. The following applies: peptide region: Unmod H1 variant; binder concentration: 10 nM. The essentials:
as §1
As for RLVTTGVLKQTKG [Unmod H1 variant R L V T T G V L K Q T K G], the “peptide microarray binding signal” value is 0.0205 ± 0.0038.

Consider SFRLAKSDEPKKS [Unmod H1 variant S F R L A K S D E P K K S], for which the “peptide microarray binding signal” value came out at 0.00448 ± 0.00019.

Take TKKEIKKVATPKK [Unmod H1 variant T K K E I K K V A T P K K]: the “peptide microarray binding signal” value was 0.00185 ± 3.8e-05.

Staying with this assay, now noted: peptide region: Unmod H1 variant; binder concentration: 100 nM.
Turning to RLVTTGVLKQTKG [Unmod H1 variant R L V T T G V L K Q T K G], the “peptide microarray binding signal” value was 0.0395 ± 0.0068.

SFRLAKSDEPKKS [Unmod H1 variant S F R L A K S D E P K K S]: the “peptide microarray binding signal” value turned out to be 0.0192 ± 0.0084.

Take TKKEIKKVATPKK [Unmod H1 variant T K K E I K K V A T P K K]: the “peptide microarray binding signal” value turned out to be 0.00482 ± 0.0004.

The target of a further assay is anti-H3K4me3 antibody ab8580. Described as above. The following applies: peptide region: Unmod H1 variant; binder concentration: 1:2,000 dilution. The procedure, abridged: as §1
RLVTTGVLKQTKG [Unmod H1 variant R L V T T G V L K Q T K G]: the “peptide microarray binding signal” value is 0.00321 ± 0.00047.

As to SFRLAKSDEPKKS [Unmod H1 variant S F R L A K S D E P K K S], the “peptide microarray binding signal” value amounted to 0.001 ± 0.00013.

On to TKKEIKKVATPKK [Unmod H1 variant T K K E I K K V A T P K K], for which the “peptide microarray binding signal” value was 0.000604 ± 3e-05.

The same assay, now with this note: peptide region: Unmod H1 variant; binder concentration: 1:10,000 dilution.
For RLVTTGVLKQTKG [Unmod H1 variant R L V T T G V L K Q T K G], the “peptide microarray binding signal” value was found to be 0.00348 ± 4.9e-05.

Consider SFRLAKSDEPKKS [Unmod H1 variant S F R L A K S D E P K K S], for which the “peptide microarray binding signal” value amounted to 0.00154 ± 9.8e-05.

For the molecule TKKEIKKVATPKK [Unmod H1 variant T K K E I K K V A T P K K], the “peptide microarray binding signal” value is 0.000628 ± 6.7e-06.

The target of a further assay is anti-H3K9me3 antibody ab8898. Described as above. The following applies: peptide region: Unmod H1 variant; binder concentration: 1:2,000 dilution. The procedure, abridged: as §1
For RLVTTGVLKQTKG [Unmod H1 variant R L V T T G V L K Q T K G], the “peptide microarray binding signal” value came to 0.00151 ± 8.2e-05.

Take SFRLAKSDEPKKS [Unmod H1 variant S F R L A K S D E P K K S]: the “peptide microarray binding signal” value is 0.000785 ± 0.00015.

For TKKEIKKVATPKK [Unmod H1 variant T K K E I K K V A T P K K], the “peptide microarray binding signal” value was 0.000121 ± 1.3e-06.

The assay is the same for the next values; noted with them: peptide region: Unmod H1 variant; binder concentration: 1:10,000 dilution.
For the molecule RLVTTGVLKQTKG [Unmod H1 variant R L V T T G V L K Q T K G], the “peptide microarray binding signal” value worked out at 0.001903 ± 1.8e-05.

In the case of SFRLAKSDEPKKS [Unmod H1 variant S F R L A K S D E P K K S], the “peptide microarray binding signal” value is 0.000923 ± 9.6e-06.

Take TKKEIKKVATPKK [Unmod H1 variant T K K E I K K V A T P K K]: the “peptide microarray binding signal” value was determined as 0.000519 ± 5.6e-06.

For the next assay, the target named is T1, HaloTag-ATRX ADD domain (163-292). The description is as above. The following applies: peptide region: H4 53-65; peptide modifications: H4K59me2; binder concentration: 50 nM. The essentials:
as §1
On to ETRGVLKVFLENV [H4 53-65 E T R G V L Kme2 V F L E N V], for which the “peptide microarray binding signal” value was found to be 0.00674 ± 0.0001.

The assay is the same for the next values; noted with them: peptide region: H4 53-65; peptide modifications: H4K59me2; binder concentration: 500 nM.
On to ETRGVLKVFLENV [H4 53-65 E T R G V L Kme2 V F L E N V], for which the “peptide microarray binding signal” value was found to be 0.00752 ± 0.00054.

Another assay concerns the target HaloTag-ING2 PHD (mouse Ing2 200-280). The assay is described as above. The following applies: peptide region: H4 53-65; peptide modifications: H4K59me2; binder concentration: 10 nM. The essentials:
as §1
Consider ETRGVLKVFLENV [H4 53-65 E T R G V L Kme2 V F L E N V], for which the “peptide microarray binding signal” value came out at 0.0113 ± 0.00022.

Staying with this assay, now noted: peptide region: H4 53-65; peptide modifications: H4K59me2; binder concentration: 100 nM.
Regarding ETRGVLKVFLENV [H4 53-65 E T R G V L Kme2 V F L E N V], the “peptide microarray binding signal” value was 0.00758 ± 0.0001.

Another assay has as its target anti-H3K4me3 antibody ab8580. Described as above. The following applies: peptide region: H4 53-65; peptide modifications: H4K59me2; binder concentration: 1:2,000 dilution. The procedure, abridged:
as §1
Take ETRGVLKVFLENV [H4 53-65 E T R G V L Kme2 V F L E N V]: the “peptide microarray binding signal” value was 0.00177 ± 0.00011.

The same assay, now with this note: peptide region: H4 53-65; peptide modifications: H4K59me2; binder concentration: 1:10,000 dilution.
As to ETRGVLKVFLENV [H4 53-65 E T R G V L Kme2 V F L E N V], the “peptide microarray binding signal” value was 0.00394 ± 0.0003.

In a further assay the target is anti-H3K9me3 antibody ab8898. The description is as above. Conditions: peptide region: H4 53-65; peptide modifications: H4K59me2; binder concentration: 1:2,000 dilution. The essentials:
as §1
Consider ETRGVLKVFLENV [H4 53-65 E T R G V L Kme2 V F L E N V], for which the “peptide microarray binding signal” value turned out to be 0.00122 ± 2.8e-05.

The same assay, now with this note: peptide region: H4 53-65; peptide modifications: H4K59me2; binder concentration: 1:10,000 dilution.
With ETRGVLKVFLENV [H4 53-65 E T R G V L Kme2 V F L E N V], the “peptide microarray binding signal” value came out at 0.003113 ± 2.6e-05.

A further assay has as its target T1, HaloTag-ATRX ADD domain (163-292). The description is as above. The following applies: peptide region: H4 53-65; peptide modifications: H4K59me3; binder concentration: 50 nM. The procedure, abridged:
as §1
As for ETRGVLKVFLENV [H4 53-65 E T R G V L Kme3 V F L E N V], the “peptide microarray binding signal” value stood at 0.00755 ± 0.00027.

Staying with this assay, now noted: peptide region: H4 53-65; peptide modifications: H4K59me3; binder concentration: 500 nM.
As for ETRGVLKVFLENV [H4 53-65 E T R G V L Kme3 V F L E N V], the “peptide microarray binding signal” value came to 0.00719 ± 0.00011.

The target in the next assay is HaloTag-ING2 PHD (mouse Ing2 200-280). The description is as above. Conditions: peptide region: H4 53-65; peptide modifications: H4K59me3; binder concentration: 10 nM. The procedure, abridged: as §1
In the case of ETRGVLKVFLENV [H4 53-65 E T R G V L Kme3 V F L E N V], the “peptide microarray binding signal” value amounted to 0.0074 ± 5.7e-05.

Staying with this assay, now noted: peptide region: H4 53-65; peptide modifications: H4K59me3; binder concentration: 100 nM.
Consider ETRGVLKVFLENV [H4 53-65 E T R G V L Kme3 V F L E N V], for which the “peptide microarray binding signal” value amounted to 0.006945 ± 4.9e-05.

Another assay concerns the target anti-H3K4me3 antibody ab8580. Described as above. Conditions: peptide region: H4 53-65; peptide modifications: H4K59me3; binder concentration: 1:2,000 dilution. The procedure, abridged: as §1
Turning to ETRGVLKVFLENV [H4 53-65 E T R G V L Kme3 V F L E N V], the “peptide microarray binding signal” value turned out to be 0.00549 ± 0.00064.

Staying with this assay, now noted: peptide region: H4 53-65; peptide modifications: H4K59me3; binder concentration: 1:10,000 dilution.
Take ETRGVLKVFLENV [H4 53-65 E T R G V L Kme3 V F L E N V]: the “peptide microarray binding signal” value came to 0.00616 ± 0.00023.

The target of another assay is anti-H3K9me3 antibody ab8898. The description is as above. The following applies: peptide region: H4 53-65; peptide modifications: H4K59me3; binder concentration: 1:2,000 dilution. The essentials:
as §1
Turning to ETRGVLKVFLENV [H4 53-65 E T R G V L Kme3 V F L E N V], the “peptide microarray binding signal” value was determined as 0.017 ± 0.0023.

The same assay, now with this note: peptide region: H4 53-65; peptide modifications: H4K59me3; binder concentration: 1:10,000 dilution.
For ETRGVLKVFLENV [H4 53-65 E T R G V L Kme3 V F L E N V], the “peptide microarray binding signal” value is 0.0133 ± 0.00048.
